From PubChem BioAssay (EPA / NIEHS)
Results filed as inconclusive are left out. Active and inactive are the calls of the source. Rule for the calls, unless noted: active = hit-call score of the fitted dose curve at least 0.9, where 1 is the maximum; inconclusive = response in the unintended direction; inactive = score below 0.9.

How the values were obtained:
[1] = Tanguay_ZF_120hpf_TRUN_legacy: (Legacy) Oregon State University Tanguay Lab 120 Hour Post-fertilization zebrafish Assay for Truncated Body (AID 2283655)
Method in brief: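 Single dechorionated zebrafish embryos received test chemical from 6 hpf in 0.64% DMSO, kept at 28C. At 120 hpf, brightfield inspection noted any truncated body.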

[2] = test system: Thyroperoxidase (TPO), gene 54314; assay: CCTE_Simmons_AUR_rTPO: CCTE's Amplex UltraRed Assay for Thyroperoxidase (TPO) Inhibition, Simmons Lab (AID 2283662);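 note: potency for loss of signal meaning inhibition of peroxidase activity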
Method in brief: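 Endpoint is decreased Amplex UltraRed fluorescence after a 30-min, 37C reaction of rat thyroid microsomes with 300 uM H2O2. Eight test concentrations (5 nM–87.5 uM final) in 0.5% DMSO, three biological replicates each.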

[3] = Tanguay_ZF_120hpf_TR_legacy: (Legacy) Oregon State University Tanguay Lab 120 Hour Post-fertilization zebrafish Assay for Touch Response (AID 2283667)
Method in brief: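 Binary touch-response call at 120 hpf, analysed as gain of signal versus DMSO baseline. Wild-type 5D larvae, static exposure at 28C, 0.64% DMSO final; 5uM trimethyltin chloride as positive control.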

[4] = CCTE_Padilla_ZF_144hpf_TERATOSCORE: (Legacy) CCTE's 144 Hour Post-fertilization zebrafish Assay Teratoscore, Padilla Lab (AID 2283679; active = hit-call score of the fitted dose curve at least 0.9, where 1 is the maximum; inactive = score below 0.9;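 for AC50: zebrafish embryos with chorions exposed by immersion from 6-8 hpf to 5 dpf with daily renewal; teratogenicity score from eye scoring of death hatching and malformations at 144 hpf; higher score means more developmental defects relative to DMSO baseline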)
Method in brief: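 Larvae scored by eye at 144 hpf for death, hatching and malformations after a day in clean Hanks'. Before that, daily-renewed exposure at 80 uM (0.4% DMSO, 26C) from roughly 6-8 hpf through 5 dpf, 4 embryos per chemical.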

[5] = STM_H9_OrnithineISnorm_perc: Stemina devTOX quickPredict H9 human embryonic stem cell (hESC)-based Assay for Ornithine (ORN) Metabolite Biomarker, Normalized (AID 2283712; active = hit-call score of the fitted dose curve at least 0.9, where 1 is the maximum; inactive = score below 0.9;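 note: ornithine released into spent medium during last day measured by mass spectrometry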)
Method in brief: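 Metabolite endpoint from spent media of pluripotent H9 cells treated 72 h with daily re-feeding; ornithine measured by UPLC-HRMS against its 13C spike-in and referenced to the median 0.1% DMSO vehicle response.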

[6] = Tanguay_ZF_120hpf_ActivityScore_legacy: (Legacy) Oregon State University Tanguay Lab 120 Hour Post-fertilization zebrafish Assay Score for Activity (AID 2283742);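 for AC50: dechorionated Tropical 5D wild-type zebrafish embryos held singly per well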
Method in brief: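 Dechorionated 5D embryos, one per well, static exposure 6–120 hpf, 28C, sealed and dark; final DMSO 0.64% (vol/vol). Brightfield binary scoring of mortality plus 18 endpoints; gain-of-signal fit versus DMSO baseline.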

[7] = ArunA_CellTiter_hNC: Viability Assessment in the ArunA Biomedical's Oris Neural Crest (hNC) Cell Migration Assay (AID 2283752)
Method in brief: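 Cytotoxicity endpoint run alongside the migration assay: neural crest cells on Matrigel, 60,000 per well, preincubated 16 h at 37C, treated 72 h; CellTiter Aqueous One signal loss relative to DMSO.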

[8] = ArunA_Migration_hNP: ArunA Biomedical's Oris Neuroprogenitor (hNP) Cell Migration Assay (AID 2283754)
Method in brief: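 Readout is calcein-AM fluorescence (ex494/em517) of cells migrating into the detection zone, relative to DMSO. hNP1 cells (H9-derived) grown on Matrigel behind stoppers 16 h, then stoppers pulled and chemical applied 72 h; cytochalasin D as control.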

[9] = ArunA_Migration_hNC: ArunA Biomedical's Oris Neural Crest (hNC) Cell Migration Assay (AID 2283755)
Method in brief: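 Calcein-AM fluorescence (ex494 nm/em 517 nm) in the stopper-defined detection zone quantifies migration of hNC cells after 72 h chemical exposure; 60,000 cells/well plated on Matrigel with LIF and bFGF, 16 h pre-incubation. DMSO baseline.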

[10] = ArunA_NOG_NucleusCount: ArunA Biomedical's Neurite Outgrowth (NOG) Assay for Nucleus Count (AID 2283756)
Method in brief: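 Viable neuron count, from Hoechst nuclei passing size and intensity gates, imaged at 20x on differentiated H9-derived human neurons. Exposure lasted 48 h from seeding; activity was scored relative to DMSO.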

[11] = target: Luciferin 4-monooxygenase (Photinus pyralis) (UniProt P08659); assay: CCTE_Simmons_QuantiLum_inhib_2: CCTE's Firefly Luciferase Inhibition Assay, Simmons Lab (AID 2283767);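 for AC50: potency for inhibitors that lower luciferase luminescence relative to DMSO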
Method in brief: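 Eight-point titrations of each chemical, 5 nM–87.5 uM final in 0.5% DMSO, were run in three biological replicates against recombinant luciferase for 30 min at 37C. Bioluminescence signal loss, read on reagent injection, gave the inhibition endpoint.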

[12] = CEETOX_H295R_MTT_cell_viability: Viability Assessment in the CeeTox HT-H295R MTT Assay (AID 2283718; active = hit-call score of the fitted dose curve at least 0.9, where 1 is the maximum; inactive = score below 0.9;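 for AC50: curve fitted both ways so AC50 may mark viability loss or gain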)
Method in brief: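 Human H295R adrenal cells, prestimulated 48 h with 10 uM forskolin, were exposed 48 h to chemicals in 0.1% DMSO. Viability was measured in the same wells by MTT (0.5 mg/ml, 4 h, 37 C), absorbance 570/650 nm, as percent of controls.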

[13] = test system: Thyroperoxidase (TPO), gene 445522; assay: CCTE_Simmons_GUA_TPO: CCTE's Guaiacol Assay for Thyroperoxidase (TPO) Inhibition, Simmons Lab (AID 2283750)
Method in brief: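 Porcine thyroid microsomes (25 ug) in 200mM potassium phosphate, preincubated 30 s at 37C with compound (8 concentrations, 5 nM–87.5 uM) and 35mM guaiacol; 1mM H2O2 starts reaction. Absorbance change at 450nm over first 80 s; loss of signal versus DMSO, three replicates.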

[14] = read-out: solute carrier (SLC10A1), SLC10A1 (gene 6554); assay: LTEA_HepaRG_SLC10A1: Life Technologies and Expression Analysis (LTEA) Assay for solute carrier (SLC10A1) using HepaRG (AID 2283657; active = hit-call score of the fitted dose curve at least 0.9, where 1 is the maximum; inactive = score below 0.9); conditions: mRNA level, 48 h; actives raise or lower the signal
Method in brief: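 HepaRG, 48 h exposure, 8-pt half-log curve from 100 uM in 0.5% DMSO, duplicates. Read-out: TaqMan qRT-PCR of SLC10A1 mRNA, normalized to three housekeeping genes. Gain/loss fit vs DMSO baseline.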

[15] = read-out: matrix metalloproteinase-1 (MMP1), MMP1 (gene 4312); assay: LTEA_HepaRG_MMP1: Life Technologies and Expression Analysis (LTEA) Assay for matrix metalloproteinase-1 (MMP1) using HepaRG (AID 2283658; active = hit-call score of the fitted dose curve at least 0.9, where 1 is the maximum; inactive = score below 0.9); conditions: mRNA level, 48 h; actives raise or lower the signal
Method in brief: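 In this screen, human liver HepaRG cultures receive each chemical in duplicate for 48 h (top 100 uM, 0.5% DMSO). MMP1 expression is then quantified by TaqMan qRT-PCR with ACTB/GAPDH/POLR2A normalization.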

[16] = read-out: Cytochrome P450 (CYP24A1_1), CYP24A1 (gene 1591); assay: LTEA_HepaRG_CYP24A1_1: Life Technologies and Expression Analysis (LTEA) Assay for Cytochrome P450 (CYP24A1_1) using HepaRG (AID 2283671; active = hit-call score of the fitted dose curve at least 0.9, where 1 is the maximum; inactive = score below 0.9); conditions: mRNA level, 48 h; actives raise or lower the signal
Method in brief: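 Readout is CYP24A1 transcript level by qRT-PCR, normalized to three housekeeping genes, with gain or loss of signal fitted against 0.5% DMSO. Human HepaRG cells received compound for 48 h at up to 100 uM.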

[17] = STM_H9_OrnCyssISnorm_ratio: Stemina devTOX quickPredict H9 human embryonic stem cell (hESC)-based Assay for Ornithine (ORN):Cystine (CYSS) Ratio (AID 2283714)
Method in brief: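 UPLC-HRMS of spent media: ORN/CYSS ratio of internal-standard-normalized percentages, DMSO (0.1%) baseline. Pluripotent H9 hESCs, 72h exposure, daily re-dosing with fresh media; last 24h media collected.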

[18] = ArunA_NOG_NeuriteLength: ArunA Biomedical's Neurite Outgrowth (NOG) Assay for Neurite Length (AID 2283757)
Method in brief: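 Total neurite length per neuron, from traced βIII-tubulin-labelled processes longer than 10 um on viable Hoechst-gated cells, was scored as decrease from DMSO. Cells were hESC (H9)-derived neurons given 48 h chemical exposure immediately after seeding.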

[19] = ArunA_NOG_NeuritesPerNeuron: ArunA Biomedical's Neurite Outgrowth (NOG) Assay for Neurites Per Neuron (AID 2283758)
Method in brief: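 Differentiated human H9-derived neurons exposed to chemicals for 48 h from seeding, then stained with Hoechst and βIII-tubulin/DyLight 488. Automated imaging counted neurites (processes >10 um) per valid neuron; loss of signal versus DMSO scored.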

[20] = Tanguay_ZF_120hpf_NC_legacy: (Legacy) Oregon State University Tanguay Lab 120 Hour Post-fertilization zebrafish Assay for Notochord and Tail Malformation (AID 2283656)
Method in brief: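 Binary notochord-distortion calls, made by brightfield inspection, form the read-out; activity is fitted in the positive direction against DMSO. Exposure ran statically from 6 to 120 hpf at 28C with 0.64% DMSO.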

Measured: AC50

Luciferin 4-monooxygenase (Photinus pyralis), sequence (P08659 whole entry, looked up): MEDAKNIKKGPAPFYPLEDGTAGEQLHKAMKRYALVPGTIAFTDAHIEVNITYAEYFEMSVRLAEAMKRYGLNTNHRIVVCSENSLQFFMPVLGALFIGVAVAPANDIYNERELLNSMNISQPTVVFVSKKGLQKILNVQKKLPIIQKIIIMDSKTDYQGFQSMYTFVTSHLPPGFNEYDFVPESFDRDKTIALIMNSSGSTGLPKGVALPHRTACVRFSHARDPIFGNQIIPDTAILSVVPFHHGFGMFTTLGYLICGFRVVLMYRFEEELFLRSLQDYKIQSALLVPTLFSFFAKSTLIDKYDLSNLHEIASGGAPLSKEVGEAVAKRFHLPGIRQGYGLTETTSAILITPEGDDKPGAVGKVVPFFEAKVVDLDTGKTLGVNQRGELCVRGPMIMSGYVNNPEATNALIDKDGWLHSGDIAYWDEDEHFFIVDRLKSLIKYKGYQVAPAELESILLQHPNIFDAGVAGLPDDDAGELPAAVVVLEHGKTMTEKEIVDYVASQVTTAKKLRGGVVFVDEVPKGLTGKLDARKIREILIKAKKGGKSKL

CCCCCCCCCCCCc1ccccc1S(=O)(=O)O
active: [2] 37.3 µM | [4] 3.26 µM | [5] 0.00695 µM
inactive: [1] | [3] | [6] | [7] | [8] | [9] | [10] | [11]

O=C(O)c1ccccc1C(c1ccc(O)cc1)c1ccc(O)cc1
active: [2] 4.26 µM | [13] 118 µM | [11] 15.3 µM
inactive: [1] | [3] | [4] | [12] | [6]

c1ccc2cc3c(ccc4ccccc43)cc2c1
active: [2] 22.6 µM | [4] 20.4 µM | [11] 17.3 µM
inactive: [1] | [3] | [12] | [6]

C=C(C)C(=O)OCCC(F)(F)C(F)(F)C(F)(F)C(F)(F)C(F)(F)C(F)(F)F
inactive: [1] | [14] | [15] | [3] | [16] | [4] | [6]

CC(O)CO (stereo not drawn)
inactive: [1] | [14] | [15] | [3] | [16] | [6]

CC[C@H](c1ccc(O)cc1)[C@@H](CC)c1ccc(O)cc1
inactive: [1] | [3] | [6] | [11]
active: [2] 4.36 µM | [4] 14.9 µM

C[C@@H]1C[C@H]2[C@@H]3CCC4=CC(=O)C=C[C@]4(C)[C@@]3(F)[C@@H](O)C[C@]2(C)[C@@]1(O)C(=O)COP(=O)(O)O
inactive: [1] | [3] | [4] | [5] | [17] | [12] | [6]

NC(=O)N1C(=O)C(C(=O)c2cc(Cl)cs2)c2cc(F)c(Cl)cc21 (stereo not drawn)
active: [4] 4.57 µM | [6] 2.88 µM
inactive: [1] | [3]

CCCCCCC(=O)O
inactive: [3] | [6]

O=C(O)Cc1cc(I)c(Oc2cc(I)c(O)c(I)c2)c(I)c1
inactive: [1] | [3] | [5] | [17] | [7] | [9] | [10] | [18] | [19]
active: [4] 0.0352 µM | [6] 3.08 µM

OCCC(F)(F)C(F)(F)C(F)(F)C(F)(F)C(F)(F)C(F)(F)F
inactive: [1] | [3] | [4] | [6]

CC(C)CCCCCCOC(=O)CCCCC(=O)OCCCCCCC(C)C
inactive: [1] | [3] | [6]

CC[C@H](C)[C@@H](C(=O)O)n1sc2ccccc2c1=O
inactive: [1] | [3] | [6]

Oc1cccc(O)c1
active: [2] 0.0137 µM | [12] 1.35 µM | [11] 16.1 µM
inactive: [6]

CN(C)C=O
inactive: [1] | [3] | [5]

CCCOc1sc(C(=O)N2CCC(c3cc(CN)ccc3F)CC2)c(C)c1Br
inactive: [1] | [6]
active: [4] 57.5 µM

CC(=O)NC1(c2cccc(F)c2)CCN(CC[C@@]2(c3ccc(Cl)c(Cl)c3)CN(c3ccccc3)C(=O)CO2)CC1
inactive: [1] | [3] | [6]

CCCCCCCCOC(=O)CCCCCCCCC(=O)OCCCCCCCC
inactive: [1] | [3] | [4] | [6]

CCOC(=O)CC(O)(CC(=O)OCC)C(=O)OCC
inactive: [1] | [3] | [6]

CCc1nn(C2CCCCC2)c2cc(C3(C#N)CCC(C(=O)O)CC3)ccc12 (stereo not drawn)
inactive: [12]
active: [1] 171 nM | [3] 2.48 µM | [4] 0.263 µM | [6] 0.421 µM

CC#C[C@]1(O)CC[C@H]2[C@@H]3CCC4=CC(=O)CCC4=C3[C@@H](c3ccc(N(C)C)cc3)C[C@@]21C
inactive: [11]
active: [2] 4.74 µM | [3] 11.7 µM | [4] 14.5 µM | [12] 13.4 µM | [6] 27.9 µM

OC1CCC(C2CCCCC2)CC1 (stereo not drawn)
active: [4] 87.6 µM
inactive: [1] | [3] | [6]

c1ccc2c(c1)Cc1ccccc1-2
inactive: [3] | [12] | [6]

CN1CCC[C@H]1c1cccnc1
inactive: [1] | [3] | [5] | [12] | [6]

COCC(C)O (stereo not drawn)
inactive: [1] | [3] | [4] | [6]

CC(C)(C)c1cccc(C(C)(C)C)c1O
inactive: [20] | [6] | [11]
active: [2] 2.68 µM | [4] 97.8 µM

OC1CCCCC1
inactive: [1] | [3] | [4] | [6]

Cc1cc(C)c(O)c(C)c1
inactive: [3] | [6] | [11]
active: [2] 5.53 µM

COC(=O)CCCCC(=O)OC
inactive: [1] | [3] | [12] | [6]

CCc1ccc(CCOc2ccc(CC3SC(=O)NC3=O)cc2)nc1 (stereo not drawn)
inactive: [1] | [3] | [12] | [6]
active: [5] 72.1 µM | [17] 84.5 µM

OCCC(F)(F)C(F)(F)C(F)(F)C(F)(F)C(F)(F)C(F)(F)C(F)(F)C(F)(F)F
inactive: [1] | [3] | [4] | [6]

CCCCC(CC)COC(=O)CCCCC(=O)OCc1ccccc1 (stereo not drawn)
inactive: [1] | [3] | [6]

CCCCCCCCCCCCCC[N+](C)(C)C
active: [2] 38.4 µM
inactive: [11]

CCCCCCCCCCCCCCCS(=O)(=O)Oc1ccccc1
inactive: [1] | [3] | [12] | [6]

CCCCOCCO
inactive: [20] | [4] | [6]

CC(=O)CC(C)(C)O
inactive: [1] | [3] | [4] | [6]

COCC(C)OCC(C)O (stereo not drawn)
inactive: [3] | [6]

CC(C)(C)CC(C)(C)c1ccc(O)c(-n2nc3ccccc3n2)c1
inactive: [1] | [3] | [6]

CCC(C)(C)C1CCC(O)CC1 (stereo not drawn)
inactive: [1] | [3] | [4] | [6]
